What all share (experiment): growth (OD600 after 10 h); higher = more growth (less inhibition)
Test [1] concerns E. coli TESEC Alr+ wild-type control. The following applies: compound 0.1 mM; raw OD600 reference: median of DMSO wells 0.241, cell-free background 0.041. As for the experimental part:
(§1)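 TESEC Mtb Alr E. coli, or the Alr+ wild-type control, in 384-well plates with Prestwick library compounds at 0.1 mM and 1% DMSO, across arabinose induction levels of 1E3 to 1E7 nM. Growth is read as OD600 after 10 h at 37 °C in triplicate biological replicates.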

In test [2] the test system is E. coli TESEC Mtb Alr. The following applies: compound 0.1 mM. As for the experimental part:
as §1

The next test relates to E. coli TESEC Mtb Asd. Conditions: compound 0.1 mM. Here is the method: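 TESEC E. coli strains in which the native enzyme is deleted and replaced by arabinose-inducible Mtb Asd, DapB, CysH or TrpD, each grown in its selective medium. Strains were screened against the Prestwick library at 0.1 mM and 1% DMSO in 384-well format at low and high arabinose induction. Growth is read as OD600 after 10 h in triplicate.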

Test [3] has as its system E. coli TESEC Alr+ wild-type control. The following applies: compound 0.1 mM; raw OD600 reference: median of DMSO wells 0.49, cell-free background 0.052. Here is the method:
(§2)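 TESEC Mtb Alr E. coli (ΔaraC ΔtolC ΔentC Δalr ΔdadX, arabinose-inducible Mtb Alr) or the Alr+ wild-type control strain, grown in defined M9-fructose medium without D-alanine in 96-well plates with Prestwick library compounds at 0.1 mM and 1% DMSO. Low Alr induction is 0.1 µM arabinose and high induction is 10 mM arabinose.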

Test [4] has as its system E. coli TESEC Mtb Alr. Conditions: compound 0.1 mM. As for the experimental part: as §2
The source holds these as a separate data set.

Setting [5] is: arabinose 1000 nM, raw OD600 reference: median of DMSO wells 0.294, cell-free background 0.041.
The mark [6] stands for this setting: arabinose 10000 nM, raw OD600 reference: median of DMSO wells 0.264, cell-free background 0.041.
Where [7] appears, read: arabinose 100000 nM, raw OD600 reference: median of DMSO wells 0.201, cell-free background 0.041.
The mark [8] stands for this setting: arabinose 1000000 nM, raw OD600 reference: median of DMSO wells 0.193, cell-free background 0.041.
Setting [9] is: arabinose 10000000 nM, raw OD600 reference: median of DMSO wells 0.146, cell-free background 0.041.
Setting [10] is: arabinose induction (level): High, raw OD600 reference: median of DMSO wells 0.331, cell-free background 0.041.
Setting [11] is: arabinose induction (level): Low, raw OD600 reference: median of DMSO wells 0.417, cell-free background 0.041.
The mark [12] stands for this setting: arabinose 100 nM, raw OD600 reference: median of DMSO wells 0.413, cell-free background 0.052.
[13] abbreviates: arabinose 10000000 nM, raw OD600 reference: median of DMSO wells […], cell-free background 0.052.

Counter-ions that a name gives are not always drawn. ± gives the standard deviation of the averaged measurements.

For `CCOC(=O)C(C)(C)Oc1ccc(Cl)cc1` [Clofibrate], the growth in test [1] was 0.237 ± 0.0033; in the test on E. coli TESEC Mtb Alr [2] (setting [5]), 0.287 ± 0.0062; with E. coli TESEC Mtb Alr [2] (setting [6]), 0.268 ± 0.0049; in the test with E. coli TESEC Mtb Alr [2] (setting [7]), 0.19 ± 0.013; with E. coli TESEC Mtb Alr [2] (setting [8]), 0.194 ± 0.0078; with E. coli TESEC Mtb Alr [2] (setting [9]), 0.137 ± 0.0052. Further, the growth in the test with E. coli TESEC Mtb Asd (setting [10]) was 0.279 ± 0.041; in the test with E. coli TESEC Mtb Asd (setting [11]), 0.415 ± 0.043; in test [3], 0.609 ± 0.065; in the test with E. coli TESEC Mtb Alr [4] (setting [12]), 0.4111 ± 0.0031; in the test with E. coli TESEC Mtb Alr [4] (setting [13]), 0.325 ± 0.0033.

With `O=C(O)Cc1ccc(-c2ccccc2)cc1` [Felbinac], the growth was found to be 0.235 ± 0.0055 in test [1]; 0.277 ± 0.023 in the test on E. coli TESEC Mtb Alr [2] (setting [5]); 0.245 ± 0.0027 in the test on E. coli TESEC Mtb Alr [2] (setting [6]); 0.163 ± 0.0054 in the test with E. coli TESEC Mtb Alr [2] (setting [7]); 0.173 ± 0.0071 with E. coli TESEC Mtb Alr [2] (setting [8]); 0.1221 ± 0.00095 with E. coli TESEC Mtb Alr [2] (setting [9]). The growth amounted to 0.273 ± 0.054 with E. coli TESEC Mtb Asd (setting [10]); 0.434 ± 0.02 in the test with E. coli TESEC Mtb Asd (setting [11]); 0.575 ± 0.04 in test [3]; 0.396 ± 0.014 in the test with E. coli TESEC Mtb Alr [4] (setting [12]); 0.305 ± 0.0053 with E. coli TESEC Mtb Alr [4] (setting [13]).

Consider `Cc1onc(-c2ccccc2)c1-c1ccc(S(N)(=O)=O)cc1` [Valdecoxib], for which the growth was found to be 0.124 ± 0.0019 in test [1]; 0.173 ± 0.0027 in the test on E. coli TESEC Mtb Alr [2] (setting [5]); 0.216 ± 0.029 in the test on E. coli TESEC Mtb Alr [2] (setting [6]); 0.148 ± 0.0053 in the test with E. coli TESEC Mtb Alr [2] (setting [7]); 0.0949 ± 0.0023 with E. coli TESEC Mtb Alr [2] (setting [8]); 0.122 ± 0.0014 with E. coli TESEC Mtb Alr [2] (setting [9]). In addition, the growth in the test on E. coli TESEC Mtb Asd (setting [10]) is 0.196 ± 0.038; in the test with E. coli TESEC Mtb Asd (setting [11]), 0.245 ± 0.045; in test [3] it was 0.388 ± 0.027; in the test on E. coli TESEC Mtb Alr [4] (setting [12]), 0.4007 ± 0.0035; in the test with E. coli TESEC Mtb Alr [4] (setting [13]), 0.198 ± 0.016.

In the case of `CCCCc1cc2ccccc2c(OCCN(C)C)n1` [Dimethisoquin hydrochloride], the growth was found to be 0.177 ± 0.0065 in test [1]; 0.182 ± 0.0035 with E. coli TESEC Mtb Alr [2] (setting [5]); 0.162 ± 0.0045 in the test on E. coli TESEC Mtb Alr [2] (setting [6]); 0.199 ± 0.0029 with E. coli TESEC Mtb Alr [2] (setting [7]); 0.0689 ± 0.0025 in the test with E. coli TESEC Mtb Alr [2] (setting [8]); 0.1567 ± 0.0013 with E. coli TESEC Mtb Alr [2] (setting [9]). In addition, the growth with E. coli TESEC Mtb Asd (setting [10]) came to 0.154 ± 0.0042; in the test with E. coli TESEC Mtb Asd (setting [11]), 0.171 ± 0.015; in test [3], 0.444 ± 0.022; with E. coli TESEC Mtb Alr [4] (setting [12]) it was 0.3984 ± 0.0029; in the test with E. coli TESEC Mtb Alr [4] (setting [13]), 0.308 ± 0.011.

Turning to `CN(C)CCCOc1nn(Cc2ccccc2)c2ccccc12` [Benzydamine hydrochloride], the growth in test [1] is 0.183 ± 0.0043; in the test on E. coli TESEC Mtb Alr [2] (setting [5]) it was 0.224 ± 0.012; with E. coli TESEC Mtb Alr [2] (setting [6]), 0.25 ± 0.0088; in the test on E. coli TESEC Mtb Alr [2] (setting [7]), 0.167 ± 0.0029; in the test on E. coli TESEC Mtb Alr [2] (setting [8]), 0.112 ± 0.0038; in the test with E. coli TESEC Mtb Alr [2] (setting [9]), 0.146 ± 0.0037. Further, the growth with E. coli TESEC Mtb Asd (setting [10]) was found to be 0.193 ± 0.043; with E. coli TESEC Mtb Asd (setting [11]), 0.348 ± 0.023; in test [3], 0.452 ± 0.0099; in the test on E. coli TESEC Mtb Alr [4] (setting [12]), 0.404 ± 0.0075; with E. coli TESEC Mtb Alr [4] (setting [13]), 0.283 ± 0.021.

Regarding `CCN1CC(CCN2CCOCC2)C(c2ccccc2)(c2ccccc2)C1=O` (stereo unspecified) [Doxapram hydrochloride], the growth in test [1] was 0.234 ± 0.0045; in the test on E. coli TESEC Mtb Alr [2] (setting [5]) it was 0.284 ± 0.0045; in the test with E. coli TESEC Mtb Alr [2] (setting [6]), 0.248 ± 0.004; in the test with E. coli TESEC Mtb Alr [2] (setting [7]), 0.199 ± 0.018; with E. coli TESEC Mtb Alr [2] (setting [8]), 0.205 ± 0.016; with E. coli TESEC Mtb Alr [2] (setting [9]), 0.1315 ± 0.0013. In addition, the growth amounted to 0.309 ± 0.091 with E. coli TESEC Mtb Asd (setting [10]); 0.426 ± 0.072 in the test on E. coli TESEC Mtb Asd (setting [11]); 0.54 ± 0.012 in test [3]; 0.394 ± 0.016 in the test with E. coli TESEC Mtb Alr [4] (setting [12]); 0.339 ± 0.014 in the test with E. coli TESEC Mtb Alr [4] (setting [13]).
